Results: PubChem BioAssay
Values joined by “and” are separate entries in the source; they are usually repeats but may differ in a detail not shown here. Identical values can stand only once. Records with an inconclusive call do not appear. Active and inactive are the calls of the source.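 The calls were made as follows, unless noted: active = normalized viability below 100% at a tested concentration; inactive = the rest.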

Columns and labels:
[1] = liver-stage malaria parasite growth inhibition, primary screen, cell-based, HepG2, luciferase luminescence, HepG2 viability (AID 624349; in the data active = parasite load remaining mostly below about 12%, no sharp cut-off; inactive = mostly above about 10%;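 also: 100% = mean of DMSO negative control wells on the same plate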); settings: P. berghei liver stage in HepG2, luciferase luminescence, concentration not given here; parasite load remaining: stronger effect = lower value; viability: measured here: HepG2 viability without parasites
[2] = test system: Hepatitis C virus NS3 helicase; assay: HCV NS3 helicase inhibitors, primary screen, biochemical, fluorescence polarization, LOPAC1280 library (AID 687035; in the data active = inhibition above about 37%); settings: Purified HCV NS3 helicase, Cy5-dT15 ssDNA binding fluorescence polarization; stronger effect = higher value; concentration not given here
[3] = Cy5 fluorescence quenching or enhancement artefacts, artefact control for HCV NS3 helicase inhibitor project, biochemical, LOPAC1280 (AID 687037; call rule not given here); settings: Cy5-DNA-NS3h complex fluorescence interference counterscreen
[4] = growth inhibition of DIPG glioma cells, dose response, cell-based, JHH-DIPG-1, MIPE4.0, CellTiter-Glo, qHTS (AID 1347062; cut-off not given, nearly all actives have AC50 up to about 27 µM); settings: JHH-DIPG-1 viability, CellTiter-Glo ATP luminescence
[5] = JHH-DIPG-1 glioma cell viability, MIPE5.0 library, CellTiter-Glo luminescence, qHTS (AID 1347067; cut-off not given, nearly all actives have AC50 up to about 26 µM;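 also: cells exposed to compound for 48 hours before readout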); settings: JHH-DIPG-1 glioma viability, CellTiter-Glo ATP luminescence
[6] = sensitizers of A549 cells to miR-34 induction, primary screen, imaging, A549 dox-inducible miR-34, nuclei and caspase counts (AID 1347080;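 active = compounds whose cell count with miR-34 switched on is under 0.7 times the count with it off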); settings: A549 miR-34 inducible, Hoechst nuclei count, 48 h
[7] = phospholipid biosynthesis inhibitors in animal cells, primary screen, cell-based, LOPAC library, screen 4 (AID 1347384; call rule not given here); settings: phospholipid biosynthesis inhibition screen, at 10 µM
[8] = viability rescue of complex I mutant cybrids, primary screen, cell-based, galactose medium, ATP luminescence (AID 1645843;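 active = z-score of at least 1.8 in each of two replicates, scored against plate mean and spread of sample wells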;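 also: positive z means more ATP and so rescue of galactose-driven cybrid death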); settings: complex I mutant cybrid cells, 72 h, stronger effect = higher value
[9] = growth inhibition of DIPG glioma cells, dose response, cell-based, SU-DIPG-IV, MIPE4.0, CellTiter-Glo, qHTS (AID 1347063; cut-off not given, nearly all actives have AC50 up to about 30 µM;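 also: compound exposure lasted 48 hours before the viability readout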); settings: SU-DIPG-IV viability, CellTiter-Glo ATP luminescence
[10] = viability loss in pontine glioma line – cell-based, SU-DIPG-XXV, MIPE5.0, CellTiter-Glo, qHTS, dose response (AID 1347065; cut-off not given, nearly all actives have AC50 up to about 26 µM;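 also: cells exposed to compound for 48 hours before ATP readout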); settings: CellTiter-Glo ATP luminescence
[11] = SU-DIPG-XXV glioma cell viability, MIPE5.0 library, qHTS (AID 1347068; cut-off not given, nearly all actives have IC50 up to about 30 µM;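 as to IC50: cells exposed to compound for 48 hours before viability readout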)
[12] = SU-DIPG-VI glioma cell viability, MIPE4.0 library, CellTiter-Glo luminescence, qHTS (AID 1347066; cut-off not given, nearly all actives have AC50 up to about 30 µM;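 also: cells exposed to compound for 48 hours before readout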); settings: CellTiter-Glo ATP luminescence
[13] = circadian clock period modulators, cell-based, LOPAC library, luminescence reporter (AID 2774; call rule not given here;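 also: values are relative to mean of DMSO wells on each plate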); settings: circadian reporter cells, at 7 µM, actives lie on both sides
[14] = growth inhibition of DIPG glioma cells, dose response, cell-based, SU-DIPG-XIII, MIPE5.0, CellTiter-Glo, qHTS (AID 1347064; cut-off not given, nearly all actives have AC50 up to about 23 µM;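 as to AC50: cells exposed to compound for 48 hours before the viability read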); settings: SU-DIPG-XIII viability, CellTiter-Glo ATP luminescence
[15] = modifiers of HSF1 nuclear foci, imaging, Selleck Cancer Library (AID 1347162; in the data active = plate-normalised HSF1 focus index below about 0.46); settings: human cells, at 10 µM; SSMD: measured here: HSF1 foci SSMD mean; cell count: measured here: cell number; plate-normalised HSF1 focus index: stronger effect = lower value
[16] = ovarian cancer cell viability with rucaparib, profiling panel, oncology-focused library, rucaparib conditional (AID 1508598); settings: patient-derived ovarian cancer cells, CellTiter-Glo viability, 144 h, stronger effect = lower value
[17] = stronger effect = lower value, cell number ratio, induced over uninduced
[18] = measured here: relative caspase fold change +Dox/-Dox
[19] = measured here: total cells with miR-34 induction, stronger effect = lower value
[20] = measured here: total cells without miR-34 induction

O=C1NC(=O)/C(=C/c2ccc(-c3ccc(F)cc3O)o2)S1
active: parasite load remaining [1] 10.7%
inactive: inhibition [2] 0% | fluorescence ratio (interference) [3] 1 | outcome [4] | outcome [5] | fold change [6, 17] 1.04 and 0.983 | outcome [7] | z-score [8] 1.31
62.9%: viability [1]
2.12 and 0.302: fold change [6, 18]
6460 and 6050: cell count [6, 20]
6690 and 5950: cell count [6, 19]

CO[C@H]1C[C@@H]2CC[C@@H](C)[C@@](O)(O2)C(=O)C(=O)N2CCCC[C@H]2C(=O)O[C@H]([C@H](C)C[C@@H]2CC[C@@H](OCCO)[C@H](OC)C2)CC(=O)[C@H](C)/C=C(/C)[C@@H](O)[C@@H](OC)C(=O)[C@H](C)C[C@H](C)/C=C\C=CC=C1C
active: AC50 [9] 8.33 µM | AC50 [10] 23.5 µM | AC50 [5] 29.5 µM | IC50 [11] 23.5 µM

CON(C)C(=O)N1N=C(c2cc(F)ccc2F)S[C@]1(CCCN)c1ccccc1
inactive: outcome [9] | outcome [12]

C[C@H](Cc1ccc(O)c(O)c1)[C@@H](C)Cc1ccc(O)c(O)c1
active: AC50 [9] 16.6 µM | AC50 [14] 18.6 µM | AC50 [12] 23.5 µM
inactive: period change [13] 0.005 h | inhibition [2] -2% | fluorescence ratio (interference) [3] 1 | outcome [11] | fold change [6, 17] 1.02 | outcome [7] | z-score [8] -1.22
8920: cell count [6, 19]
0.821: fold change [6, 18]
8770: cell count [6, 20]

CCc1ccc(N(CC(C)C)S(=O)(=O)c2ccc(OCC3CCOCC3)c(CO)c2)cc1
active: AC50 [10] 20.9 µM
inactive: outcome [14]

CC[C@H](Nc1ncnc2nc[nH]c12)c1nc2cccc(F)c2c(=O)n1-c1ccccc1
7370: cell count [15]
active: AC50 [9] 16.6 µM | viability ([16]; at 0.000305 µM, OCI-C5x cells, with rucaparib 10 µM, 100% = cells with rucaparib alone) 99.3% | viability ([16]; at 0.000305 µM, OCI-P5x cells, with rucaparib 20 µM, 100% = cells with rucaparib alone) 96.5% | viability ([16]; at 0.00122 µM, OCI-P5x cells, with rucaparib 20 µM, 100% = cells with rucaparib alone) 98.6% | viability ([16]; at 0.00488 µM, OCI-P5x cells, with rucaparib 20 µM, 100% = cells with rucaparib alone) 82.2% | viability ([16]; at 0.00488 µM, OCI-P5x cells, without rucaparib) 96.9% | viability ([16]; at 0.0195 µM, OCI-P5x cells, with rucaparib 20 µM, 100% = cells with rucaparib alone) 87.8% | viability ([16]; at 0.0781 µM, OCI-P5x cells, with rucaparib 20 µM, 100% = cells with rucaparib alone) 96.3% | viability ([16]; at 5 µM, OCI-P5x cells, with rucaparib 20 µM, 100% = cells with rucaparib alone) 98.1%
inactive: outcome [14] | outcome [5] | outcome [11] | plate-normalised HSF1 focus index [15] 1.08 | viability ([16]; at 0.000305 µM, OCI-C5x cells, without rucaparib) 121% | viability ([16]; at 0.000305 µM, OCI-P5x cells, without rucaparib) 104% | viability ([16]; at 0.00122 µM, OCI-C5x cells, with rucaparib 10 µM, 100% = cells with rucaparib alone) 104% | viability ([16]; at 0.00122 µM, OCI-C5x cells, without rucaparib) 124% | viability ([16]; at 0.00122 µM, OCI-P5x cells, without rucaparib) 105% | viability ([16]; at 0.00488 µM, OCI-C5x cells, with rucaparib 10 µM, 100% = cells with rucaparib alone) 108% | viability ([16]; at 0.00488 µM, OCI-C5x cells, without rucaparib) 116% | viability ([16]; at 0.0195 µM, OCI-C5x cells, with rucaparib 10 µM, 100% = cells with rucaparib alone) 101% | viability ([16]; at 0.0195 µM, OCI-C5x cells, without rucaparib) 138% | viability ([16]; at 0.0195 µM, OCI-P5x cells, without rucaparib) 105% | viability ([16]; at 0.0781 µM, OCI-C5x cells, with rucaparib 10 µM, 100% = cells with rucaparib alone) 110% | viability ([16]; at 0.0781 µM, OCI-C5x cells, without rucaparib) 129% | viability ([16]; at 0.0781 µM, OCI-P5x cells, without rucaparib) 104% | viability ([16]; at 0.313 µM, OCI-C5x cells, with rucaparib 10 µM, 100% = cells with rucaparib alone) 105% | viability ([16]; at 0.313 µM, OCI-C5x cells, without rucaparib) 119% | viability ([16]; at 0.313 µM, OCI-P5x cells, with rucaparib 20 µM, 100% = cells with rucaparib alone) 103% | viability ([16]; at 0.313 µM, OCI-P5x cells, without rucaparib) 115% | viability ([16]; at 1.25 µM, OCI-C5x cells, with rucaparib 10 µM, 100% = cells with rucaparib alone) 103% | viability ([16]; at 1.25 µM, OCI-C5x cells, without rucaparib) 139% | viability ([16]; at 1.25 µM, OCI-P5x cells, with rucaparib 20 µM, 100% = cells with rucaparib alone) 105% | viability ([16]; at 1.25 µM, OCI-P5x cells, without rucaparib) 109% | viability ([16]; at 5 µM, OCI-C5x cells, with rucaparib 10 µM, 100% = cells with rucaparib alone) 110% | viability ([16]; at 5 µM, OCI-C5x cells, without rucaparib) 133% | viability ([16]; at 5 µM, OCI-P5x cells, without rucaparib) 102%
2.21: SSMD [15]
